Laboratory results: ChEMBL document CHEMBL2218924, “A broad activity screen in support of a chemogenomic map for kinase signalling research and drug discovery” (Biochem J, 2013)

Columns and labels:
[1] = biological target: Tyrosine-protein kinase SYK (Homo sapiens) (UniProt P43405); conditions: at 10 µM
[2] = biological target: T1, Mitogen-activated protein kinase kinase kinase 7 (Homo sapiens) (UniProt O43318); conditions: at 1 µM
T1 sequence (whole entry): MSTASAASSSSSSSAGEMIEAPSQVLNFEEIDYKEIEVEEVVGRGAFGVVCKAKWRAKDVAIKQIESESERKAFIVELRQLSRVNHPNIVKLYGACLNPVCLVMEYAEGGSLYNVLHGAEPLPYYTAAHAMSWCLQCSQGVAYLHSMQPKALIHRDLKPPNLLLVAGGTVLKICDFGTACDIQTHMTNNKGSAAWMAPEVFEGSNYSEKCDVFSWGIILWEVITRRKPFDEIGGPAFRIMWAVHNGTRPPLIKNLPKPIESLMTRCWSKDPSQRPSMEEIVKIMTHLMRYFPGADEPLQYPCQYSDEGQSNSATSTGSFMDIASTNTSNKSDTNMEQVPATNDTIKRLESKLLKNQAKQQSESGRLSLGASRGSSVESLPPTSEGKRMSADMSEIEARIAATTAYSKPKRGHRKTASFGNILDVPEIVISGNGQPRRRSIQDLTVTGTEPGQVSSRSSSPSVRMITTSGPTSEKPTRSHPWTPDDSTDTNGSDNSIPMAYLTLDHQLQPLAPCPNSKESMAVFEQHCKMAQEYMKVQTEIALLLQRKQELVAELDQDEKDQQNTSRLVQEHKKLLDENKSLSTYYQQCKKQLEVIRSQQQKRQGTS

[3] = biological target: T1, Mitogen-activated protein kinase kinase kinase 7 (Homo sapiens); conditions: at 10 µM
[4] = biological target: T2, Serine/threonine-protein kinase TAO1 (Homo sapiens) (UniProt Q7L7X3); conditions: at 1 µM
T2 sequence (whole entry): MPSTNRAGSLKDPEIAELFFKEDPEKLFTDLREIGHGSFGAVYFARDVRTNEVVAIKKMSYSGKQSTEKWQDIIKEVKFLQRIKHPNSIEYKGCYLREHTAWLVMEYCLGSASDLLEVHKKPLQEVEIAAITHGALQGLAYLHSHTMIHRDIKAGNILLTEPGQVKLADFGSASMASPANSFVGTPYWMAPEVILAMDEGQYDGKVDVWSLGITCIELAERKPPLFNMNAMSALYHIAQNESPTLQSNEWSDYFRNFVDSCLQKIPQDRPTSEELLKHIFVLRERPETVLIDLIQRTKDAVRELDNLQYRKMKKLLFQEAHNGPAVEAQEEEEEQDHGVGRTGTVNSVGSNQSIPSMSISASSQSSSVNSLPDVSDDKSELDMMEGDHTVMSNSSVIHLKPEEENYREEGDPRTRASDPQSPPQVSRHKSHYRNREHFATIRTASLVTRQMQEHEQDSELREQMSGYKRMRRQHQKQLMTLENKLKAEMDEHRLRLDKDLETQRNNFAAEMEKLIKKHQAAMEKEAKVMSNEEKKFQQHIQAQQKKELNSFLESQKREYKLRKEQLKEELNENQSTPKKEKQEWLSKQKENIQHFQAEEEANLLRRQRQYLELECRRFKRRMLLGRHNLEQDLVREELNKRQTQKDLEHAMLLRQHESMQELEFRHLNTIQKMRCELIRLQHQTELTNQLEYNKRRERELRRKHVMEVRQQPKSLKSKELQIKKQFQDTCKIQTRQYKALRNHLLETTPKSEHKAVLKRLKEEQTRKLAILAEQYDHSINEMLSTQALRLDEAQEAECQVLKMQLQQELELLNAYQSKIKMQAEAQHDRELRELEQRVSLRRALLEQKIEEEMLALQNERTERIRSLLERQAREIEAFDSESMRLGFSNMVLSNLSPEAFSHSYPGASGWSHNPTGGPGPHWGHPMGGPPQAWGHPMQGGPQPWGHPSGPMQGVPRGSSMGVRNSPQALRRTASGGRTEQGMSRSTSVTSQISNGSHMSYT

[5] = biological target: T2, Serine/threonine-protein kinase TAO1 (Homo sapiens); conditions: at 10 µM
[6] = biological target: T3, Serine/threonine-protein kinase TAO2 (Homo sapiens) (UniProt Q9UL54); conditions: at 1 µM
T3 sequence (whole entry): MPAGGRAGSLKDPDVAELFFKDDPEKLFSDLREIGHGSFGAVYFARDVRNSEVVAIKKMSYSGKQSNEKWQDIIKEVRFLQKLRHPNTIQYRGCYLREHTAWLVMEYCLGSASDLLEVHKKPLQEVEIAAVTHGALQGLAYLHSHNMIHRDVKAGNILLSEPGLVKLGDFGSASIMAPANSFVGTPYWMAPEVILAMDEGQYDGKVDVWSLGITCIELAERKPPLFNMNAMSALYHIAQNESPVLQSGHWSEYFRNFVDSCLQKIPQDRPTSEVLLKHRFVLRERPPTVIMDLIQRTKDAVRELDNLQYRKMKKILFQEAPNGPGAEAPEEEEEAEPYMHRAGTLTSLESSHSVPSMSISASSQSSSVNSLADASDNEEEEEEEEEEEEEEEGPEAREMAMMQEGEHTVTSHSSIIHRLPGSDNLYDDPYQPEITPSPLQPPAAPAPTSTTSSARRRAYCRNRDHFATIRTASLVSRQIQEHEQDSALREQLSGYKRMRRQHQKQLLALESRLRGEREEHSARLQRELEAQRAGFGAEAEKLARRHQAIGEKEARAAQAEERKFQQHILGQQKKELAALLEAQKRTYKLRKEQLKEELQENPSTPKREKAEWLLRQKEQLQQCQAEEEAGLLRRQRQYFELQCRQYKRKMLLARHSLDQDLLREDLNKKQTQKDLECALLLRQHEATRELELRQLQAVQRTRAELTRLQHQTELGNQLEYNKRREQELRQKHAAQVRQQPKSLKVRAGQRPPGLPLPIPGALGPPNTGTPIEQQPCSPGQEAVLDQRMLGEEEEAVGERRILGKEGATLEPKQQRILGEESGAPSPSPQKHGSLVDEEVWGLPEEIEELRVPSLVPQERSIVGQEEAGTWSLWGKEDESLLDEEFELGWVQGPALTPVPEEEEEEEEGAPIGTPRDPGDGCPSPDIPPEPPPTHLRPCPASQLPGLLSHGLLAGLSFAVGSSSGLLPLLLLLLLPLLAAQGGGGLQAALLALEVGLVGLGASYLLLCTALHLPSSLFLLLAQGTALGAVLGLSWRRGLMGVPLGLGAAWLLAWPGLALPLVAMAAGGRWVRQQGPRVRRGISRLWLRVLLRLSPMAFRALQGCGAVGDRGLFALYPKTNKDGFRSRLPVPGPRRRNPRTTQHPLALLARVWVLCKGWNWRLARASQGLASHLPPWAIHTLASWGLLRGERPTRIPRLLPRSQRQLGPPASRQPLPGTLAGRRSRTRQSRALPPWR

[7] = biological target: T3, Serine/threonine-protein kinase TAO2 (Homo sapiens); conditions: at 10 µM
[8] = biological target: T4, Serine/threonine-protein kinase TAO3 (Homo sapiens) (UniProt Q9H2K8); conditions: at 1 µM
T4 sequence (whole entry): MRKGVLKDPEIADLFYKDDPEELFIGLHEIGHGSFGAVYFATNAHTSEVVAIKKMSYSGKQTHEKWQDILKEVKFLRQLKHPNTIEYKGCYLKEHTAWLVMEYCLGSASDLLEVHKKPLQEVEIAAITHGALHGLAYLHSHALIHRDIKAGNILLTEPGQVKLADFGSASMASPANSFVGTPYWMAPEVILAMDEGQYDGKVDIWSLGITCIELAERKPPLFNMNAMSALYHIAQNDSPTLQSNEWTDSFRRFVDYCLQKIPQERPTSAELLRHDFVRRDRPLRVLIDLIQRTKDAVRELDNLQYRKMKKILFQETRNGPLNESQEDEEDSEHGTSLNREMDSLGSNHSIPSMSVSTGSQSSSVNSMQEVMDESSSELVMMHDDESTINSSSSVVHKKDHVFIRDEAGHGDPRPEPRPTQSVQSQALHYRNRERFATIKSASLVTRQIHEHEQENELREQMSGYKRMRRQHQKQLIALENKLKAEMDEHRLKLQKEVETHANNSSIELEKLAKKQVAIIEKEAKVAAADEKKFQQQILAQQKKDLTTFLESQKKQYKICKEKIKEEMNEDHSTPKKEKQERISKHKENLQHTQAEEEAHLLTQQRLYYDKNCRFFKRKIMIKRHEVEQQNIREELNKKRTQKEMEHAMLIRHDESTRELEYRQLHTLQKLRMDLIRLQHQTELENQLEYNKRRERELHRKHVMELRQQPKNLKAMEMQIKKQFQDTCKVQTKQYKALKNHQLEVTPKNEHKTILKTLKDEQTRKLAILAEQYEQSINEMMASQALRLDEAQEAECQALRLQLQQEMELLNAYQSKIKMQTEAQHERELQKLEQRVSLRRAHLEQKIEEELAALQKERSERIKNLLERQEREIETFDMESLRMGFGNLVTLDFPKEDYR

[9] = biological target: T4, Serine/threonine-protein kinase TAO3 (Homo sapiens); conditions: at 10 µM
[10] = biological target: T5, Serine/threonine-protein kinase TBK1 (Homo sapiens) (UniProt Q9UHD2); conditions: at 1 µM
T5 sequence (whole entry): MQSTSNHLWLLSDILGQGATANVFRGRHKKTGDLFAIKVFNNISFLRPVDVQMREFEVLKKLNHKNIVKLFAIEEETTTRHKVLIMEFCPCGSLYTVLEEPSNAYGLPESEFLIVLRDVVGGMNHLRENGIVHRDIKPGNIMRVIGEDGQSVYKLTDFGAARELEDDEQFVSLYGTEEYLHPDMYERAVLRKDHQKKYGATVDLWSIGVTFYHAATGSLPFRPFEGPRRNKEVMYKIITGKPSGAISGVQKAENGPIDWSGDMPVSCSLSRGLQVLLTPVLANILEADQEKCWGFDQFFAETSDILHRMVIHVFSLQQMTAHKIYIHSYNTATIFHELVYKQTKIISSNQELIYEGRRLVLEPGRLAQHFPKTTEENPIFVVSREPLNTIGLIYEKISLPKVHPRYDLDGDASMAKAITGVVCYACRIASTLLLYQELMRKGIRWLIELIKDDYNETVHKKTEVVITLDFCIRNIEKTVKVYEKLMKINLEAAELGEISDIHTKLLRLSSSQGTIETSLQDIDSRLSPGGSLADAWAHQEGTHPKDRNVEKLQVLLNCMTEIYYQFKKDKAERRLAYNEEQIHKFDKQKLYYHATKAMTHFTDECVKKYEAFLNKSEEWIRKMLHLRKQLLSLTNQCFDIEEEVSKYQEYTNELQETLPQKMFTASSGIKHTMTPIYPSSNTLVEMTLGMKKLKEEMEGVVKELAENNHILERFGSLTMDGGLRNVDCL

**Q.** With `N#C/C(=C(\N)Sc1ccc(N)cc1)c1ccccc1C(F)(F)F` as the compound, how does the residual activity [1] read?
**A.** The residual activity was 78%.

**Q.** What about the residual activity [2] of the same compound?
**A.** The residual activity was 101%.

**Q.** What about the residual activity [3] of the same compound?
**A.** Its residual activity is 85%.

**Q.** What about the residual activity [4] of the same compound?
**A.** The residual activity was 89%.

**Q.** What about the residual activity [5] of the same compound?
**A.** The residual activity was 99%.

**Q.** And the residual activity [6]?
**A.** Its residual activity is 102%.

**Q.** What about the residual activity [7] of the same compound?
**A.** Its residual activity is 104%.

**Q.** What about the residual activity [8] of the same compound?
**A.** The residual activity was 99%.

**Q.** And the residual activity [9]?
**A.** The residual activity was 91%.

**Q.** What about the residual activity [10] of the same compound?
**A.** Its residual activity is 31%.
